According to PubChem BioAssay (EPA / NIEHS):
Records with an inconclusive call do not appear. The source made the active and inactive calls. The calls were made as follows, unless noted: active = hit-call score of the fitted dose curve at least 0.9, where 1 is the maximum; inactive = score below 0.9.

Columns and labels:
[1] = target: CCAAT/enhancer-binding protein beta (Homo sapiens) (UniProt P17676); experiment: ATG_C_EBP_CIS: Attagene CIS-FACTORIAL HepG2 Assay for human CCAAT/Enhancer Binding Protein (C/EBP) beta (AID 2282927); settings: HepG2 Attagene cis-factorial transcription factor reporter; actives raise or lower the signal
Chain of CCAAT/enhancer-binding protein beta (Homo sapiens) (P17676 whole entry, looked up): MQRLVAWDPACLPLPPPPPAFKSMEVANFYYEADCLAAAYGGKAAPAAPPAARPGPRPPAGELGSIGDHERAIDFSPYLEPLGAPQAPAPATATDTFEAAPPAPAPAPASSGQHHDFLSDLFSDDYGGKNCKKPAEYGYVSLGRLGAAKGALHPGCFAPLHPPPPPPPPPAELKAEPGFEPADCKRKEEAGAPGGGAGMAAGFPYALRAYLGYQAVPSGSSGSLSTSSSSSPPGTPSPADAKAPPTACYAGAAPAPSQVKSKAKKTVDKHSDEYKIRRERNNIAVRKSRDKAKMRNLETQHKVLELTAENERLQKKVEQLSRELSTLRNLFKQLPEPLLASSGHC
How it was run: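 Following a 24 h incubation with test chemical, transfected HepG2 cells yielded RNA whose reporter transcripts were quantified by RT-PCR and fluorescent capillary electrophoresis, with DMSO serving as baseline for bidirectional fitting.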

[2] = ATG_CMV_CIS: Attagene CIS-FACTORIAL HepG2 Assay for human CMV (Internal Marker) (AID 2282928); settings: HepG2 CMV promoter reporter, transcription factor profiling; actives raise or lower the signal;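 also: endpoint acts as a background internal control marker rather than a target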
How it was run: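 Fluorescence intensity of RT-PCR-derived reporter fragments, resolved by capillary electrophoresis, gives the signal. HepG2 liver cells bearing transfected cis-element reporters were treated 24 h; activity in either direction was fit relative to DMSO-treated controls.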

[3] = target: Aryl hydrocarbon receptor (Homo sapiens) (UniProt P35869); experiment: ATG_Ahr_CIS: Attagene CIS-FACTORIAL HepG2 Assay for human Aryl Hydrocarbon Receptor (Ahr) (AID 2282930); settings: HepG2 AhR cis-factorial reporter transcription; actives raise or lower the signal
Chain of Aryl hydrocarbon receptor (Homo sapiens) (P35869 whole entry, looked up): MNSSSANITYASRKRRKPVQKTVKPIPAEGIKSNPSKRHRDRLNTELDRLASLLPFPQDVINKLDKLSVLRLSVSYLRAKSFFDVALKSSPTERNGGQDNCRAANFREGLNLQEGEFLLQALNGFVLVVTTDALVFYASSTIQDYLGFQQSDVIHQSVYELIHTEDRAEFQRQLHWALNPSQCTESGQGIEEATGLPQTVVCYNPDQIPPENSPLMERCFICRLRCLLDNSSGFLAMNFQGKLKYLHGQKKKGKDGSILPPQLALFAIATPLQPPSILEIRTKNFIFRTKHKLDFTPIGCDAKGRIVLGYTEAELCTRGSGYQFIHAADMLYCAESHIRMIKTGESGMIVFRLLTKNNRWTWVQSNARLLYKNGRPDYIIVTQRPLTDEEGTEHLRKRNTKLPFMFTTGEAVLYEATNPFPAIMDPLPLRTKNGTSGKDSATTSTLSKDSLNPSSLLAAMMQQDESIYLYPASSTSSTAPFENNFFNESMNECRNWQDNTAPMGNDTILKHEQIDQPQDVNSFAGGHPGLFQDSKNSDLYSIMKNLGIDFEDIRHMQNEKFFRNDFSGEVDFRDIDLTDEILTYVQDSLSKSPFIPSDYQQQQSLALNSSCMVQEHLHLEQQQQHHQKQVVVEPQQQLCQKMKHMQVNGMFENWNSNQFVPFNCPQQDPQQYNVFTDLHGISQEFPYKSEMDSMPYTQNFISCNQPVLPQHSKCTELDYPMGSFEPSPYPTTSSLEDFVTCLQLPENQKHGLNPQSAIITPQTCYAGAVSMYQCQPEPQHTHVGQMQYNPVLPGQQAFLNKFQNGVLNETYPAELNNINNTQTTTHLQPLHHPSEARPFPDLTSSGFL
How it was run: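 Values derive from bidirectional fitting against DMSO negative control. Underlying signal: cis-element reporter mRNA in transiently transfected HepG2, harvested 24 h post-dose and measured by RT-PCR plus capillary electrophoresis.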

[4] = target: Hypoxia-inducible factor 1-alpha (Homo sapiens) (UniProt Q16665); experiment: ATG_HIF1a_CIS: Attagene CIS-FACTORIAL HepG2 Assay for human Hypoxia Inducible Factor 1 (HIF1A) (AID 2282951); settings: HepG2 Attagene cis-factorial HIF1a reporter transcription; actives raise or lower the signal
Chain of Hypoxia-inducible factor 1-alpha (Homo sapiens) (Q16665 whole entry, looked up): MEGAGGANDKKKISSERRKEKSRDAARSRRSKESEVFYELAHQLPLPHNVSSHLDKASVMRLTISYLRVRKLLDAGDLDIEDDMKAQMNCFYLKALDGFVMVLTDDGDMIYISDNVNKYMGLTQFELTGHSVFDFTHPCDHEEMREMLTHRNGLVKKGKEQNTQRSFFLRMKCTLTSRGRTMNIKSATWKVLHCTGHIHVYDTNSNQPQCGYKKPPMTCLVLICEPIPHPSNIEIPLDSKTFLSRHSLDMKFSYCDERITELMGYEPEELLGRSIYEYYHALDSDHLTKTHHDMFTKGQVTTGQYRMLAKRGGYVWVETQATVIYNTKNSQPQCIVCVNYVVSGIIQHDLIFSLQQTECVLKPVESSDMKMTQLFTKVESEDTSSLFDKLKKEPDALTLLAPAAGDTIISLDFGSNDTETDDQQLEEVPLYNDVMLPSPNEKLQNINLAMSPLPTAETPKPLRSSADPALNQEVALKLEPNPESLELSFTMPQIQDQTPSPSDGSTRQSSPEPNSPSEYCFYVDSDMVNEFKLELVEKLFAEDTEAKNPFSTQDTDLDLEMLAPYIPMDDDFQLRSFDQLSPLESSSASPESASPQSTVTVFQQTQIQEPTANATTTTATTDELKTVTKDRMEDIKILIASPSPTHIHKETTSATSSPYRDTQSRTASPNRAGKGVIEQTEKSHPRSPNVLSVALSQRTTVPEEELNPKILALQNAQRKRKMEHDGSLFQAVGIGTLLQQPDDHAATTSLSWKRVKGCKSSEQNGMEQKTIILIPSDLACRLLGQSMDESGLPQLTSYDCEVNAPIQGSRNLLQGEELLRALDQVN
How it was run: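 Measures endogenous transcription-factor activity through cis-regulated reporter mRNA in HepG2. Cells dosed 24 h; transcripts quantified by RT-PCR with 6-FAM-labelled products separated by capillary electrophoresis; DMSO serves as negative control.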

[5] = target: Hepatocyte nuclear factor 6 (Homo sapiens) (UniProt Q9UBC0); experiment: ATG_HNF6_CIS: Attagene CIS-FACTORIAL HepG2 Assay for human Hepatocyte Nuclear Factor 6 (HNF6) (AID 2282952); settings: HepG2 Attagene cis-factorial HNF6 reporter transcription; actives raise or lower the signal
Chain of Hepatocyte nuclear factor 6 (Homo sapiens) (Q9UBC0 whole entry, looked up): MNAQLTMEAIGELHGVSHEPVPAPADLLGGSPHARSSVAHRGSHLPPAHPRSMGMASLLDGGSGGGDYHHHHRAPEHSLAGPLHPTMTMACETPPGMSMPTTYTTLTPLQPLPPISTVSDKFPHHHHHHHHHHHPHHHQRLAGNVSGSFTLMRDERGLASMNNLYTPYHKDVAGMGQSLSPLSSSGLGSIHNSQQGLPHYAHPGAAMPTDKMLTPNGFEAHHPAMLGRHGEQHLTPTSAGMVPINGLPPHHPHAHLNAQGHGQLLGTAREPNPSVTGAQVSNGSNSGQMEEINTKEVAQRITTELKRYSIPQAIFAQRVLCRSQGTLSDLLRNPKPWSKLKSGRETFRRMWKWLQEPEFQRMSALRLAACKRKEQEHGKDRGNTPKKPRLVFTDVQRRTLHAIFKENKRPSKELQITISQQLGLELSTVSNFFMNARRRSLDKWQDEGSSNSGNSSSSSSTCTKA
How it was run: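 Endogenous factor activity read in transiently transfected HepG2 via promoter-regulated reporter transcripts. RNA harvested 24 h post-dosing, reverse-transcribed, PCR-amplified, FAM-labelled, HpaI-digested and resolved by capillary electrophoresis; fitted in both directions against DMSO.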

[6] = target: Heat shock factor protein 1 (Homo sapiens) (UniProt Q00613); experiment: ATG_HSE_CIS: Attagene CIS-FACTORIAL HepG2 Assay for human Heat Shock Transcription Factor 1 (HSE) (AID 2282953); settings: HepG2 HSE cis-reporter, Attagene RNA transcription; actives raise or lower the signal
Chain of Heat shock factor protein 1 (Homo sapiens) (Q00613 whole entry, looked up): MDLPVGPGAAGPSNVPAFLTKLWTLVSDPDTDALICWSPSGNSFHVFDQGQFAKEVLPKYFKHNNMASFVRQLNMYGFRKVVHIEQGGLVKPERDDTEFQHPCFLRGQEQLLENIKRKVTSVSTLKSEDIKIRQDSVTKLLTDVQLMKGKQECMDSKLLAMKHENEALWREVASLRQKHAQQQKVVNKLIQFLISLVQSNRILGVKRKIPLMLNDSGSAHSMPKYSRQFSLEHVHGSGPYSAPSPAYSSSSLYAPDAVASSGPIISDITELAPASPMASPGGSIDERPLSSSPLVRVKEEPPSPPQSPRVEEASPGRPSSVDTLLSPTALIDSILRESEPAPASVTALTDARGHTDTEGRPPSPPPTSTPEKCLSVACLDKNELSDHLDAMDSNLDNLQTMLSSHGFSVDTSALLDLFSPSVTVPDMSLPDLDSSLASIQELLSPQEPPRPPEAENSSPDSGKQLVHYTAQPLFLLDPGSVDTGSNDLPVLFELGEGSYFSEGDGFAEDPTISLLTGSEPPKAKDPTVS
How it was run: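 Endogenous transcription factor activity in transiently transfected HepG2, read as reporter mRNA by RT-PCR with fluorescent capillary electrophoresis after 24 h. Gain or loss of signal fitted versus DMSO baseline.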

[7] = ATG_RORE_CIS: Attagene CIS-FACTORIAL HepG2 Assay for human RAR-related Orphan Receptor Element (RORE) (AID 2282959); settings: HepG2 Attagene cis-factorial RORE reporter, mRNA; actives raise or lower the signal
How it was run: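 Cells were HepG2 carrying transfected cis-regulated reporter constructs, dosed for 24 hours. Total RNA was reverse-transcribed and reporter cDNA amplified, fluorescently labeled and sized by capillary electrophoresis. Activity was fitted bidirectionally relative to DMSO.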

[8] = ATG_TA_CIS: Attagene CIS-FACTORIAL HepG2 Assay for human TA Basal Promoter (AID 2282964); settings: HepG2 Attagene CIS-factorial TA basal promoter reporter; actives raise or lower the signal
How it was run: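 Background-control readout: TA basal promoter reporter mRNA, fitted in both directions relative to DMSO. Measured by RT-PCR and capillary electrophoresis 24 hours after treating HepG2 human liver cells transiently carrying multiplexed cis-regulated reporter constructs.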

[9] = ATG_TCF_b_cat_CIS: Attagene CIS-FACTORIAL HepG2 Assay for human T-Cell-Factor with beta-catenin (TCF/b-cat) (AID 2282965); settings: HepG2 TCF/beta-catenin cis-reporter transcription, actives raise or lower the signal
How it was run: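 Using capillary electrophoresis as the read-out, labelled reporter cDNA fragments from transiently transfected HepG2 were sized and quantified. Exposure lasted 24 hours; activity in either direction was referenced to DMSO.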

[10] = ATG_TAL_CIS: Attagene CIS-FACTORIAL HepG2 Assay for human TAL Basal Promoter (AID 2282966); settings: HepG2 Attagene cis-factorial TAL promoter reporter; actives raise or lower the signal;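 also: background control endpoint measuring basal TAL promoter reporter mRNA not a specific factor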
How it was run: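 Background-control endpoint: basal TAL promoter reporter transcripts in transiently transfected HepG2, measured 24 h after dosing. Read-out by RT-PCR with fluorescent primer extension and capillary electrophoresis; gain or loss of signal fitted relative to DMSO.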

[11] = ATG_TGFb_CIS: Attagene CIS-FACTORIAL HepG2 Assay for human Transforming Growth Factor (TGF) (AID 2282967); settings: HepG2 Attagene CIS TGFb reporter, mRNA transcription; actives raise or lower the signal
How it was run: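 Endogenous TGFB1-linked transcription factor activity read as reporter mRNA via RT-PCR and capillary electrophoresis, 24 h after dosing transiently transfected HepG2 cells. Gain or loss of signal fitted relative to DMSO.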

[12] = ATG_VDRE_CIS: Attagene CIS-FACTORIAL HepG2 Assay for human Vitamin D Receptor Element (VDRE) (AID 2282968); settings: HepG2 VDRE cis-reporter transcription, actives raise or lower the signal
How it was run: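 Transfected HepG2 reporter cells, chemical treatment 24 h. RNA isolated, cDNA amplified with reporter-specific primers, products analysed by capillary electrophoresis. Endpoint fitted in both directions versus DMSO.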

[13] = ATG_M_32_TRANS: Attagene TRANS-FACTORIAL HepG2 Assay for M32 Transcription Factor (Internal Marker) (AID 2282984; active = hit-call score of the fitted dose curve at least 0.9, where 1 is the maximum); settings: HepG2 Attagene TRANS M32 internal marker reporter
How it was run: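 Fluorescence-detected mRNA induction, HepG2 liver cells, 24 h after dosing. Multiple GAL4-UAS reporter units introduced by transient transfection; background-control endpoint analysed for gain of signal against DMSO.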

[14] = target: Transcriptional activator Myb (Homo sapiens) (UniProt P10242); experiment: ATG_Myb_CIS: Attagene CIS-FACTORIAL HepG2 Assay for human Myeloblastosis (Myb) Proto-Oncogene Transcription Factor (AID 2282986); settings: HepG2 Attagene CIS-FACTORIAL Myb reporter transcription; actives raise or lower the signal
Chain of Transcriptional activator Myb (Homo sapiens) (P10242 whole entry, looked up): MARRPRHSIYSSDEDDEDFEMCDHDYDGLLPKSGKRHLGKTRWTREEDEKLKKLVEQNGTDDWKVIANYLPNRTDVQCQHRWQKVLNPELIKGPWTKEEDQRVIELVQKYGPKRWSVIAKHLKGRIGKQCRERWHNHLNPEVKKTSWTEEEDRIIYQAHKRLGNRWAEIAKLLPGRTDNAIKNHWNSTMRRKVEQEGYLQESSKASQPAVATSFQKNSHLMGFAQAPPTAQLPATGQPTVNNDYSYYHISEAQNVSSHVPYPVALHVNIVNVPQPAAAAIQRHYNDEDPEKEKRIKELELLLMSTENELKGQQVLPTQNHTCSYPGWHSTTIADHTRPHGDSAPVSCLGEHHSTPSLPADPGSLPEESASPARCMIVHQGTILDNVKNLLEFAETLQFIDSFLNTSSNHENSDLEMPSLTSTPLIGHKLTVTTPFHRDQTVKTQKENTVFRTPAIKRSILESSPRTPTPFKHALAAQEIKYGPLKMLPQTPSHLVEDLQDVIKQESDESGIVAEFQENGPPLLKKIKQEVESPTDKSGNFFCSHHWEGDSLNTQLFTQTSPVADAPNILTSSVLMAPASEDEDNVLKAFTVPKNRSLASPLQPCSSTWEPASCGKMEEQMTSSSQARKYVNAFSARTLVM
How it was run: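 Steps: transfect HepG2 with cis-regulated reporter units; dose with chemical for 24 h; isolate RNA, reverse-transcribe, PCR-amplify and FAM-label reporter sequences; digest with HpaI; resolve by capillary electrophoresis. Activity fitted in both directions relative to DMSO.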

[15] = target: Myc proto-oncogene protein (Homo sapiens) (UniProt P01106); experiment: ATG_Myc_CIS: Attagene CIS-FACTORIAL HepG2 Assay for human Myelocytomatosis (Myc) Proto-Oncogene Transcription Factor (AID 2282990); settings: HepG2, Attagene cis-reporter transcription factor activity; actives raise or lower the signal
Chain of Myc proto-oncogene protein (Homo sapiens) (P01106 whole entry, looked up): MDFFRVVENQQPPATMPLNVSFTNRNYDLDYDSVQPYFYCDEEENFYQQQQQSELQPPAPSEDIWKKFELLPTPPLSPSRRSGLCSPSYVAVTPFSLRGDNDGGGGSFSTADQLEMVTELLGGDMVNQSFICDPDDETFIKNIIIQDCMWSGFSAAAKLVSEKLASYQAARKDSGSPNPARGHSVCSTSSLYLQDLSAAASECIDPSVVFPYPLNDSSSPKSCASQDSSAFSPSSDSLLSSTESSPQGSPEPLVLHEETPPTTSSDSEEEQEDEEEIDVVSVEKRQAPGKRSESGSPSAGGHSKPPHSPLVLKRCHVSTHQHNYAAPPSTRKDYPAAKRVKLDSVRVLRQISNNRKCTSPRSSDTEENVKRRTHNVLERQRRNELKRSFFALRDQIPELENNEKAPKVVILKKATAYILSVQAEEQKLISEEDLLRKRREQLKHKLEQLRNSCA
How it was run: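 Multiplexed cis-reporter transcription in HepG2 cells after 24 h chemical treatment. Reporter mRNA measured by RT-PCR and capillary electrophoresis fluorescence; activity fitted bidirectionally against DMSO control.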

[16] = ATG_NF_kB_CIS: Attagene CIS-FACTORIAL HepG2 Assay for human Nuclear Factor Kappa B (NF-kB) (AID 2282991); settings: HepG2 Attagene cis-factorial NF-kB reporter mRNA; actives raise or lower the signal
How it was run: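 Endogenous transcription factor activity in HepG2 was captured via cis-regulated reporter constructs; after 24 h dosing, reporter mRNA was reverse-transcribed, amplified, fluorescently labelled and sized by capillary electrophoresis, with activity fitted bidirectionally relative to DMSO.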

[17] = ATG_NRF2_ARE_CIS: Attagene CIS-FACTORIAL HepG2 Assay for human Nuclear Factor Erythroid 2 Related Factor 2 (NFR2) response to Antioxidant Response Elements (ARE) (AID 2282992); settings: HepG2 Attagene ARE/NRF2 reporter, transcription factor activity; actives raise or lower the signal
How it was run: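 Fluorescence intensity of reporter-specific cDNA fragments, separated by capillary electrophoresis, reflects mRNA induction in transfected HepG2 cells at 24 h. Activity is fitted bidirectionally, DMSO serving as baseline.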

[18] = ATG_Oct_MLP_CIS: Attagene CIS-FACTORIAL HepG2 Assay for human Octamer-Binding Transcription Factor (Oct) (AID 2282993); settings: HepG2 Attagene cis-factorial Oct reporter, mRNA; actives raise or lower the signal
How it was run: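 Readout is reporter transcript level from RT-PCR with fluorescent primer extension and capillary electrophoresis, fitted in both directions against DMSO. Transfected HepG2 reporter units report endogenous factor activity after 24 h dosing.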

[19] = target: Cellular tumor antigen p53 (Homo sapiens) (UniProt P04637); experiment: ATG_p53_CIS: Attagene CIS-FACTORIAL HepG2 Assay for human p53 Transcription Factor (AID 2282994); settings: HepG2 p53 cis-element reporter, Attagene mRNA; actives raise or lower the signal
Chain of Cellular tumor antigen p53 (Homo sapiens) (P04637 whole entry, looked up): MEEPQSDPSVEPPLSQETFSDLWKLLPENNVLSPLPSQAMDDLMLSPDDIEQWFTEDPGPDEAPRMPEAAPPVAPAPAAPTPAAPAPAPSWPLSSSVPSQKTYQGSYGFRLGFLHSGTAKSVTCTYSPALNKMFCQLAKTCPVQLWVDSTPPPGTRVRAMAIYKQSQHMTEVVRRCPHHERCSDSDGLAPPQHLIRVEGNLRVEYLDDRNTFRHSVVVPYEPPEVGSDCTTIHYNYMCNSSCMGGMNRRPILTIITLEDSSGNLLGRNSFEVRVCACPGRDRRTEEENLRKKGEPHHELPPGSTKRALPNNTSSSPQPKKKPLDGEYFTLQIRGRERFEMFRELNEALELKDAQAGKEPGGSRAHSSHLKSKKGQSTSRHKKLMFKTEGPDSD
How it was run: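 Transiently transfected HepG2 (multiple cis reporter transcription units); exposure 24 h; reporter RNA via RT-PCR, 6-FAM extension, 2 h HpaI digest at 37 C, CE detection; DMSO baseline.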

[20] = ATG_XTT_Cytotoxicity: Cytotoxicity Assessment in the Attagene TRANS-FACTORIAL HepG2 Assay (AID 2283584; active = hit-call score of the fitted dose curve at least 0.9, where 1 is the maximum;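 as to AC50: cells exposed to compound for 24 h before reading; active means loss of viability signal versus DMSO baseline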)
How it was run: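 Viability endpoint from XTT after 24 h chemical exposure of reporter-transfected human HepG2 liver cells; signal loss fitted relative to DMSO negative control.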

Measured: AC50

SCc1ccco1
active: [2] 62.8 µM | [17] 71.2 µM
inactive: [1] | [3] | [4] | [5] | [6] | [7] | [8] | [9] | [10] | [11] | [12] | [13] | [14] | [15] | [16] | [18] | [19]

Oc1ccc(Cl)cc1
inactive: [1] | [2] | [3] | [4] | [5] | [6] | [7] | [8] | [9] | [10] | [11] | [12] | [13] | [14] | [15] | [16] | [17] | [18] | [19] | [20]

Oc1ccc(C2(c3ccc(O)cc3)c3ccccc3-c3ccccc32)cc1
inactive: [3] | [9] | [10] | [11] | [13] | [14] | [15] | [16] | [17]
active: [1] 17.1 µM | [2] 17.7 µM | [4] 11.1 µM | [5] 16.8 µM | [6] 17.5 µM | [7] 18.6 µM | [8] 17.2 µM | [12] 5 µM | [18] 9.82 µM | [19] 17.2 µM | [20] 34.9 µM

CCCCCCCCCCCCCCCC[N+](C)(C)C
active: [1] 24.1 µM | [2] 48.9 µM | [3] 35.5 µM | [5] 100 µM | [9] 5.71 µM | [12] 9.16 µM | [14] 24.5 µM | [16] 53.4 µM | [18] 26.8 µM | [20] 36.9 µM
inactive: [4] | [6] | [7] | [8] | [11] | [13] | [15] | [17]

CCC(C)c1cc([N+](=O)[O-])cc([N+](=O)[O-])c1OC(=O)C=C(C)C (stereo not given)
inactive: [2] | [3] | [4] | [5] | [7] | [11] | [13] | [14] | [15] | [16] | [20]
active: [1] 100 µM | [6] 25.8 µM | [8] 100 µM | [9] 31.8 µM | [12] 0.86 µM | [17] 3.47 µM | [18] 25.8 µM | [19] 48.3 µM

O=[N+]([O-])c1cc(C(F)(F)F)c(Cl)c([N+](=O)[O-])c1Cl
inactive: [1] | [3] | [4] | [5] | [7] | [8] | [10] | [11] | [14] | [15] | [18] | [19]
active: [2] 5.9 µM | [6] 5.39 µM | [9] 5.54 µM | [12] 5.51 µM | [16] 3.71 µM | [17] 1.3 µM | [20] 57.7 µM
